# Among all 360,000 compounds or so, about 11,000 (3.1%) were called active. Entries that show only a call come without a potency. Another 4% or so got no clear call; they are omitted. Calls come from the whole dose curve; as a rule, active = well fitted inhibition curve with a large enough effect; inconclusive = small, poorly fitted or top-dose-only effect; inactive = no such curve, though single readings can be large or run the other way. The full list was thinned out, with actives kept by preference.
# Biological target: Schistosoma mansoni thioredoxin glutathione reductase (TGR) (UniProt Q962Y6)
# Test: qHTS Assay for the Inhibitors of Schistosoma Mansoni Peroxiredoxins; note: nearly all actives have a fitted effect of over 60% in size
# Settings: purified TGR, DTNB reduction, TNB absorbance 405 nm; series mostly up to 114 µM
# Method in brief: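 TGR 20 nM + NADPH 100 uM (dispensed conc.), cpd preinc 15 min RT; start with NADPH (500 uM addition) then DTNB (15 mM addition). Kinetic TNB absorbance, 405 nm filter. Four-parameter Hill fit across titration.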
# Potency is the fitted concentration of half-maximal effect.
row,SMILES,Potency
1,Cc1cccc(NC(=O)CSc2nnc(CNC(=O)c3cccc(C)c3)n2-c2ccccc2)c1,inactive
2,Cc1cccc2cc(CN(Cc3cccs3)C(=S)NCc3ccco3)c(=O)[nH]c12,inactive
3,Cc1c(CNC2CCCCC2)c(C(=O)O)c(C)n1Cc1cccc(Cl)c1,inactive
4,Cc1oc2ccc(O)c(CN3CCCCC3)c2c1C(=O)Nc1cccc(C(F)(F)F)c1,inactive
5,COc1ccc2[nH]c(=O)c(CN(Cc3nnnn3CCc3ccccc3)CC3CCCO3)cc2c1 (stereo not drawn),inactive
6,Cc1cccc(N2CCN(C(=O)c3ccc4c(c3)CCN4S(=O)(=O)c3ccccc3)CC2)c1C,inactive
7,Cn1nnnc1SCCCNCc1cccc(OCc2ccc(Cl)cc2)c1,inactive
8,COc1ccc(-c2cc(C(F)(F)F)nc(S(C)(=O)=O)n2)cc1OC,31.6 µM (active)
9,COc1cc(/C=N/Nc2ccc(C)cc2)cc(Br)c1O,10 µM (active)
10,COC(=O)c1cc(NC(=O)c2cnc(SC)nc2-c2ccccc2)cc(C(=O)OC)c1,inactive
11,NC(=O)CC[C@@H]1NC(=O)[C@H](CO)NC(=O)c2cc([N+](=O)[O-])cc(I)c2NCC[C@@H](C(N)=O)NC1=O,inactive
12,Cc1ccc(CN2CCN(Cc3cn(C)nc3-c3ccccc3)CC2CCO)o1 (stereo not drawn),inactive
13,CCOC(=O)c1cccc(NC(=O)C(Cc2ccccc2)NS(=O)(=O)c2cccc3nsnc23)c1 (stereo not drawn),inactive
14,COCCN1C(=O)C(=O)/C(=C(/O)c2ccc(S(=O)(=O)N3CCOCC3)cc2)C1c1ccc(OC)c(OC)c1 (stereo not drawn),inactive
15,CC(=O)N1CCCc2cc(S(=O)(=O)N3CCC(C(=O)NCc4ccc(C)cc4)CC3)ccc21,inactive
16,COc1ccc(Cn2c(C(=O)O)c(CNCCc3cccs3)c3ccc(OC)cc32)cc1,inactive
17,Nn1c(SCC(=O)Nc2nccs2)nnc1-c1ccco1,inactive
18,O=Cc1c(Nc2ccccc2Cl)nc2ccccn2c1=O,10 µM (active)
19,Cc1cc(NS(=O)(=O)c2ccc(NC(=O)c3ccccc3C)cc2)nc(C)n1,inactive
20,COc1ccc(/C=C/C(=O)OCC(=O)Nc2cccc(Oc3ccccc3)c2)c(OC)c1,inactive
21,CCOCCCNC(=O)c1c(NC(=O)Cc2coc3c(C)c(C)ccc23)sc2c1CCC2,inactive
22,O=C(NCc1ccccc1Cl)C1=Cc2cc(Br)ccc2OC1,inactive
23,O=C(CN1C(=O)COc2ccc(Cl)cc21)Nc1ccc(N2CCOCC2)cc1,inactive
24,CN(C(=O)COC(=O)c1cc(-c2ccco2)nc2ccccc12)C1CCS(=O)(=O)C1 (stereo not drawn),3.55 µM (active)
25,COc1ccc(N2CCN(S(=O)(=O)c3ccc(-c4coc(C)n4)cc3)CC2)cc1,inactive

row,SMILES,Potency
1,CCOc1cc(C2C(C(=O)OC)=CN(C3CCCC3)C=C2C(=O)OC)cc(Br)c1O,56.2 µM (active)
2,Cc1ccc(C)c(CNC(=O)c2cc3ccccn3n2)c1,inactive
3,Cc1cc(=O)n2[nH]c(-c3cccc(Cl)c3)cc2n1,inactive
4,CCc1cccc(C)c1NC(=O)CSc1nnc(-c2ccco2)n1N,inactive
5,COc1cccc(-n2c(SCC(=O)c3c[nH]c4ccccc34)nc3ccccc3c2=O)c1,inactive
6,CC1=C(C(=O)Nc2ccc(Cl)cc2)C(c2ccco2)NC(=O)N1 (stereo not drawn),inactive
7,CN1CCN(C2(CNC(=O)COc3ccc(C(C)(C)C)cc3)CCCCC2)CC1,inactive
8,O=C(NNC(=O)C1CCC1)c1ccccc1,inactive
9,COc1ccc(CNC(=O)Cc2coc3ccc(C(C)C)cc23)cc1,inactive
10,CCOC(=O)N1CCc2c(sc3c2c(=O)n(Cc2ccccc2)c(=O)n3CC(=O)Nc2cccc(C)c2)C1,inactive
11,CSCCC1NC2(C(=O)Nc3ccc(Cl)cc32)[C@@H]2C(=O)N(C3CCCC3)C(=O)[C@H]12 (stereo partly drawn),31.6 µM (active)
12,O=C(Nc1ccccc1N1CCCCC1)c1ccc2nccnc2c1,79.4 µM (active)
13,Cc1cc(C)cc(C(=O)NCCN2CCOCC2)c1,inactive
14,COc1ccc(C(=O)NCC(=O)N/N=C/c2ccc([N+](=O)[O-])o2)cc1OC,17.8 µM (active)
15,CCCOc1ccc(C(=O)Nc2ccc3oc(-c4cccc(Cl)c4Cl)nc3c2)cc1,inactive
16,O=C(CC1C(=O)NCCN1CC(c1ccccc1)c1ccccc1)NCC1CCOCC1 (stereo not drawn),inactive
17,CCn1c(SCC(=O)Nc2cc(C)c(Cl)cc2OC)nnc1-c1ccco1,inactive
18,COc1cc(C(=O)NCCc2csc3nc(-c4ccccc4C)nn23)cc(OC)c1OC,inactive
19,CCN(CCCNC(=O)c1cc2c(=O)n(CC)c3ccccc3c2s1)Cc1ccccc1,inactive
20,CCN(Cc1ccccc1)C(=O)c1cn(-c2cccc(OC)c2)c(=O)c2ccccc12,inactive
21,O=C1C(=O)N(CCN2CCOCC2)C(c2cccc(Cl)c2)/C1=C(/O)c1ccc2c(c1)OCO2 (stereo not drawn),50.1 µM (active)
22,Cc1cccc(-n2ncc(C(=O)N3CCc4ccccc4C3)c2C2CCN(C(=O)OC(C)(C)C)CC2)c1,inactive
23,O=C(CSc1nnc(-c2cccnc2)n1CCc1ccccc1)NCc1ccccc1,inactive
24,Cc1cc(C)cc(NS(=O)(=O)c2cc3c(cc2C)NC(=O)CO3)c1,inactive
25,COc1ccc(C2(Nc3cccc(F)c3)C(=O)c3ccccc3C2=O)cc1,inactive

row,SMILES,Potency
1,COCc1cc(C(C)=O)ccc1OC,inactive
2,Cc1ccc(C)c(Cn2c(=O)n(CCC(=O)NCc3ccc4c(c3)OCO4)c(=O)c3sccc32)c1,inactive
3,Cc1oc(-c2ccccc2F)nc1CN1CCC(C(=O)NCCc2ccc(Cl)cc2)CC1,inactive
4,CCOc1ccccc1NC(=O)C1=C(C)Nc2ncnn2C1c1ccc(NC(C)=O)cc1 (stereo not drawn),inactive
5,COc1ccc(CCNc2nc(-c3ccc(Cl)cc3)cc(C(F)(F)F)n2)cc1OC,inactive
6,COC(=O)C1=C(C)NC(=O)/C1=C/c1ccc(CNS(=O)(=O)c2ccc(C)cc2)o1,22.4 µM (active)
7,O=C(CSc1nnc(-c2ccc(NS(=O)(=O)c3ccccc3)cc2)o1)NCC1CCCO1 (stereo not drawn),inactive
8,C=CCn1c(CNC(=O)c2ccco2)nnc1SCC(=O)c1ccc(OC)cc1,inactive
9,O=C(CSc1nc2cc3c(cc2c(=O)n1CCC1=CCCCC1)OCO3)NCc1ccco1,inactive
10,CCOC(=O)c1c(-c2ccccc2)oc2ccc(OC(=O)N(C)C)cc12,inactive
11,COC(=O)c1ccc(CSc2ccccc2C)o1,inactive
12,CC(Sc1oc(-c2ccco2)nc1S(=O)(=O)c1ccc(Br)cc1)c1ccccc1 (stereo not drawn),inactive
13,COc1ccc(S(=O)(=O)NCc2cccn2Cc2cccc(C)c2)cc1,inactive
14,COc1cccc(N2C(=O)CC(N3CCc4ccccc4C3)C2=O)c1 (stereo not drawn),39.8 µM (active)
15,COc1ccccc1N1CCN(CCCNC(=O)c2cnn(-c3ccccc3Cl)c2C2CCN(C(=O)OC(C)(C)C)CC2)CC1,inactive
16,CC(C)c1ccc(NC(=O)Cn2nnc(C(=O)NCCc3ccccc3)c2N)cc1,inactive
17,Cc1cccc(NC(=O)c2cc3c(C)nn(-c4ccccc4)c3s2)c1,inactive
18,COc1ccc(N2C(=O)/C(=C/c3ccco3)C(=O)NC2=S)cc1,14.1 µM (active)
19,c1ccc(C2=Nc3cccc4cccc(c34)N2)cc1,35.5 µM (active)
20,O=C(CNc1ccc(F)cc1F)NC(=O)NCc1ccco1,28.2 µM (active)
21,CCOc1ccc(N(CC)S(=O)(=O)N2CCCC(C(=O)NCc3ccc(SC)cc3)C2)cc1 (stereo not drawn),inactive
22,CSc1ncc(Cl)c(C(=O)Nc2ccc(S(=O)(=O)N3CCCC(C)C3)cc2)n1 (stereo not drawn),inactive
23,Cc1ccc(S(=O)(=O)N2CCN(CC(=O)N/N=C/c3ccc(Br)s3)CC2)cc1,inactive
24,CCC(CC)NC(=O)/C=C/c1cccc([N+](=O)[O-])c1,inactive
25,CC1CN(C(=O)N2CCC(C(=O)NCc3ccco3)CC2)c2cc(Cl)ccc2O1 (stereo not drawn),inactive

row,SMILES,Potency
1,O=C(Nc1cccc([N+](=O)[O-])c1)N1CCc2ccccc2C1,inactive
2,CCCc1cc(=S)n2c([nH]c3ccccc32)c1C#N,0.631 µM (active)
3,Cc1ccc(CCNC(=O)Cn2c(-c3cccs3)cc3cc(F)ccc32)cc1,inactive
4,O=C(COC(=O)Cn1cnc2ccccc2c1=O)NCc1ccccc1Cl,inactive
5,CC1=C(c2ccc(C)c(C)c2)S(=O)(=O)NC1=NCc1ccccc1Cl,inactive
6,COc1cccc(CNC(=O)c2ccc3c(c2)N(Cc2ccc(C(F)(F)F)cc2)C(=O)c2ccccc2S3)c1OC,inactive
7,Cc1ccc(N2CCN(S(=O)(=O)c3ccc(F)cc3)CC2)c(C)c1,inactive
8,O=C(CCCn1c(=O)c2cccn2c2cccnc21)NCc1ccc(F)cc1,inactive
9,Cc1ccc2nc(N3CCN(c4cccc(Cl)c4)CC3)c3nnnn3c2c1,inactive
10,NC(=O)c1ccsc1NC(=O)c1ccco1,44.7 µM (active)
11,Cc1ccc(C(=O)OC2=CC(=O)CC(C)(C)C2)cc1,44.7 µM (active)
12,CC(C)Cn1c(=O)c2ccccc2n2c(-c3cccc(Cl)c3)nnc12,inactive
13,COc1ccc(-c2cc(C(=O)NCc3cc(OC)c(OC)c(OC)c3)[nH]n2)cc1,inactive
14,COc1ccc(CCNC(=O)c2cn(C)c3ccc(S(=O)(=O)N(C)C4CCCCC4)cc3c2=O)cc1OC,inactive
15,CCOc1ccc(-n2c(C)nc3c(cnn3-c3ccc(C)cc3)c2=O)cc1,inactive
16,Cc1ccc(-c2nn(CCC(=O)Nc3ccc(OC(F)(F)F)cc3)c(=O)c3ccccc23)cc1,inactive
17,CC1CCN(c2nc3ccc(C(=O)N4CCN(c5ccccc5)CC4)cc3s2)CC1,inactive
18,Cc1ccc(CN2CCc3nc(N4CCN(C)CC4)ncc3C2)cc1,inactive
19,O=C(NCc1ccccc1)C(=O)NCC(c1ccco1)S(=O)(=O)c1ccc(Cl)cc1 (stereo not drawn),50.1 µM (active)
20,O=C(c1c(Cl)nc2sccn12)N1CCCc2ccccc21,inactive
21,CCN(C(=O)CSc1nnc(C)n2c1cc1occc12)c1ccccc1,inactive
22,CCOc1ccc(NC(=O)CC2C(=O)N(c3cccc(OC)c3)C(=O)N2C2CCCCC2)cc1 (stereo not drawn),inactive
23,N#CC1=C(N)Oc2c(ccc3cccnc23)C1c1ccncc1 (stereo not drawn),inactive

# Source: PubChem BioAssay AID485364 (National Center for Advancing Translational Sciences (NCATS), 2010)
